In publication PMC5540273 (PLoS ONE, 2017):

How the values were obtained:
Conditions in all cases: concentration: 1 μM, replicates: in singlicate; n = 1
[1] = tested on: T1, ASK2
T1 construct: gene MAP3K6

[2] = tested on: AURKA
[3] = tested on: AURKB
[4] = tested on: AURKC
[5] = tested on: AXL
[6] = tested on: T2, BIKE
T2 construct: gene BMP2K

[7] = tested on: BLK
[8] = tested on: BMPR1A
[9] = tested on: BMPR1B
[10] = tested on: BMPR2
[11] = tested on: BMX
[12] = tested on: BRAF
[13] = tested on: T3, BRK
T3 construct: gene PTK6

[14] = tested on: BRSK1
[15] = tested on: BRSK2
[16] = tested on: BTK
[17] = tested on: BUB1
[18] = tested on: CAMK1B
[19] = tested on: CAMK1D
[20] = tested on: CAMK1G
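Further: KINOMEscan kinase panel screen.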

Row | Structure (SMILES) | %Inh [1] [%] | %Inh [2] [%] | %Inh [3] [%] | %Inh [4] [%] | %Inh [5] [%] | %Inh [6] [%] | %Inh [7] [%] | %Inh [8] [%] | %Inh [9] [%] | %Inh [10] [%] | %Inh [11] [%] | %Inh [12] [%] | %Inh [13] [%] | %Inh [14] [%] | %Inh [15] [%] | %Inh [16] [%] | %Inh [17] [%] | %Inh [18] [%] | %Inh [19] [%] | %Inh [20] [%]
1 | CCn1cnc2c(NCc3ccccc3)ncnc21 [SKF-96418] | 0 | 0 | 41 | 0 | 0 | 0 | 16 | 0 | 0 | 48 | 0 | 9 | 0 | 0 | 0 | 0 | 50 | 0 | 1 | 0
2 | CCNc1nccc(-c2c(-c3ccc(F)cc3)ncn2C2CCN(C)CC2)n1 | 0 | 0 | 0 | 8 | 0 | 13 | 3 | 0 | 0 | 0 | 6 | 0 | 0 | 0 | 0 | 0 | 63 | 0 | 17 | 5
3 | Cc1cc(-c2c(-c3ccc(F)cc3)ncn2CCCN2CCOCC2)nc(N)n1 [SB-222517] | 14 | 28 | 39 | 3 | 0 | 0 | 8 | 20 | 0 | 35 | 5 | 0 | 0 | 0 | 17 | 0 | 0 | 0 | 12 | 44
4 | COc1cc(Nc2nccc(N3CCC(NS(=O)(=O)c4ccc(NC(C)=O)cc4)CC3)n2)cc(OC)c1OC [GSK1379825] | 9 | 59 | 71 | 71 | 14 | 75 | 50 | 29 | 0 | 0 | 32 | 14 | 40 | 0 | 1 | 0 | 48 | 35 | 15 | 5
5 | Cc1ccc(O)cc1Nc1ccnc2ccc(C(C)(C)C)cc12 [GW856805] | 32 | 30 | 36 | 24 | 42 | 9 | 95.1 | 16 | 79 | 33 | 19 | 63 | 91.4 | 5 | 20 | 0 | 30 | 29 | 28 | 0
6 | Nc1ncc(-c2ccc3nccc(-c4ccncc4)c3c2)cc1S(=O)(=O)N1CCCCC1 [GSK1693850] | 0 | 59 | 31 | 35 | 52 | 14 | 0 | 0 | 0 | 0 | 22 | 8 | 18 | 0 | 0 | 0 | 13 | 6 | 25 | 2
7 | Cc1ccc(NC(=O)c2ccnc(N3CCCCC3)c2)cc1-c1ccc(C(=O)NCC2CC2)cc1 [GW775610] | 0 | 66 | 25 | 35 | 31 | 10 | 10 | 0 | 0 | 0 | 0 | 77 | 12 | 9 | 6 | 0 | 0 | 24 | 0 | 0
8 | CN(c1ccc(NC(=O)Nc2cccc(Cl)c2)cc1)c1ccnc(N)n1.Cl [GW830707] | 15 | 28 | 68 | 70 | 37 | 4 | 0 | 0 | 0 | 52 | 0 | 0 | 8 | 0 | 12 | 0 | 30 | 15 | 5 | 0
9 | CC(=O)Nc1cn2nc(Oc3cccc(NC(=O)c4cccc(C(F)(F)F)c4)c3)ccc2n1 | 0 | 0 | 60 | 74 | 51 | 18 | 98.2 | 10 | 0 | 0 | 25 | 99.7 | 92.1 | 0 | 0 | 4 | 0 | 0 | 24 | 0
10 | COC(=O)Nc1nc2cc(Oc3ccc(NC(=O)Nc4cccc(SC)c4)cc3)ccc2[nH]1.Cl [GW697999] | 0 | 0 | 92.5 | 43 | 90.1 | 6 | 65 | 0 | 0 | 4 | 0 | 83 | 15 | 3 | 10 | 2 | 44 | 0 | 7 | 0
11 | COC(=O)Nc1nc2ccc(Oc3ccc(NC(=O)Nc4cc(C(F)(F)F)ccc4F)cc3)cc2[nH]1.Cl [GW654607] | 15 | 0 | 92.3 | 42 | 97.3 | 10 | 67 | 18 | 0 | 0 | 0 | 62 | 20 | 0 | 0 | 0 | 13 | 51 | 0 | 0
12 | Nc1cccc(-c2ccc3c(N)n[nH]c3c2)c1 [GSK2193613] | 0 | 10 | 0 | 46 | 0 | 82 | 87 | 0 | 89 | 3 | 5 | 0 | 8 | 58 | 51 | 0 | 21 | 21 | 25 | 4
13 | CC(C)c1nc(-c2ccc(F)c(NS(=O)(=O)c3c(F)cccc3F)c2)c(-c2ccnc(Nc3ccc(N4CCOCC4)nc3)n2)s1 [GSK1804250] | 25 | 11 | 29 | 88 | 82 | 44 | 99.5 | 40 | 99.7 | 1 | 90 | 99.9 | 94.8 | 14 | 0 | 90 | 92.7 | 31 | 26 | 4
14 | Cc1ccc(-c2ccc3occ(-c4ccc(S(C)=O)cc4)c3c2)nn1 (stereo not drawn) | 0 | 0 | 3 | 0 | 0 | 0 | 0 | 15 | 0 | 0 | 0 | 0 | 0 | 0 | 0 | 0 | 5 | 14 | 15 | 7
15 | CSc1ccc(NC2=C(c3ccc(Cl)cc3)C(=O)NC2=O)cc1 [SB-317658] | 25 | 32 | 9 | 2 | 10 | 0 | 0 | 6 | 0 | 0 | 11 | 0 | 1 | 0 | 0 | 0 | 0 | 61 | 13 | 0
